# Screening results (PubChem BioAssay)
# An excerpt weighted towards active compounds, which were near 3.9% of everything screened.
# sPLA2-III inh = Inhibits HGIII-sPLA2 liposome hydrolysis, primary screen; QFRET BODIPY PC-A2 liposome hydrolysis, fluorescence; AID 743126; 370,000 compounds, 0.56% hits; inhibition, % at 12.2 µM; Q9NZ20;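 active = inhibition above mean plus 3 SD of compounds lying within the high and low control bounds, cut at about 19% in these data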;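 note: 0% = median of test compound wells and 100% = no enzyme DMSO wells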
# AHR act = activates the human aryl hydrocarbon receptor. AHR-responsive luciferase reporter cells, luminescence. activation, % at 5 µM. 320,000 compounds, 2.5% hits; in the data active = activation above about 47%;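 note: 0% = vehicle wells and 100% = reference agonist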
# PLC-gamma1 inh = inhibitors of human phospholipase C gamma1; P19174; 370,000 compounds, 0.84% hits; AID 720700; inhibition, % at 12.2 µM; purified PLC-gamma1, fluorogenic substrate, fluorescence; in the data active = inhibition above about 9.5%
# HIF activator = HIF pathway transcriptional activation; U2OS HRE-luciferase reporter, luminescence; normalized: DMSO 0%, desferrioxamine 100%; 300,000 compounds, 0.32% hits; activation, % at 7.5 µM (by protocol);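 active = mean activation of at least 10% of the iron chelator positive control signal, with at least half of replicates also reaching 10%; inconclusive = mean and replicate majority disagree about reaching 10%; inactive = mean and most replicates under 10%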
# PLC-beta3 inh = blocks human PLC-beta3 enzyme activity; Q01970; AID 720704; Purified PLC-beta3, fluorogenic substrate, fluorescence; inhibition, % at 12.2 µM; 370,000 compounds, 0.18% hits; in the data active = inhibition above about 11%;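 note: 0% = median of compound wells on plate and 100% = full blocker control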
# Yeast superoxide = caloric restriction mimetics inhibiting age-related superoxide in yeast. superoxide response (% of plate mean), % at 10 µM. S. cerevisiae aged cells, superoxide DHE fluorescence; active compounds read low. 330,000 compounds, 0.18% hits;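 active = superoxide response under a set limit, about three screen SD below normal, cut at about 65% in these data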;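 note: yeast aged for seven days with compound at 30 °C before DHE staining; 100% = average MFI of all compound-treated wells on the plate with controls excluded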
# Active calls of the source: *; ? = inconclusive; · = no result shown.
SMILES,sPLA2-III inh,AHR act,PLC-gamma1 inh,HIF activator,PLC-beta3 inh,Yeast superoxide
CC1CC(C)CN(c2oc(Cc3ccccc3)nc2C#N)C1 (stereo not given),-8,8,-2,1,1,90
CC(CCN1CCC(C(O)(c2ccccc2)c2ccccc2)CC1)Oc1cccc(C(F)(F)F)c1 (stereo not given),-20,·,4,·,4,·
Nc1nc(-c2ccccn2)nc(N)c1Cc1ccc(Cl)cc1Cl,13,25,-3,15*,-6,98
COC(=O)[C@]12C[C@H](CC(=O)NCC3CCCCC3)C(=O)N(Cc3ccc4c(c3)OCO4)C1=C[C@H](C(C)C)O[C@@H]2C1CC1,-3,·,1,·,6,·
Cn1c(O)c(C2=c3ccccc3=NC2=O)[nH]c1=S,7,61*,1,0,2,105
COc1cc(CNCc2ccccc2)cc(Cl)c1OC,-5,-1,1,-1,-1,99
O=S(=O)(CCSc1nc2ccccc2s1)c1nc2ccccc2s1,-4,12,1,13*,-2,104
CC(=O)Nc1ccc(-c2ccnc3c2CC(C)(C(=O)Nc2ccc(Cl)cc2)O3)cc1 (stereo not given),-12,·,0,·,-3,·
CCCNC(=O)c1cc(-c2ccco2)on1,-3,9,1,16*,-2,105
Cc1ccc(O)c(NC(=O)c2ccc3c(c2)C(=O)N(CC(C)C)C3=O)c1,-4,73*,0,4,-6,102
COc1cc(-c2cc(-c3ccccc3)nc(SCC(=O)Nc3nccs3)c2C#N)cc(OC)c1OC,3,6,-70,0,-81,96
Cc1cc(OCC(=O)Nc2cccnc2)c2c(C)cc(=O)oc2c1,4,64*,-48,0,-84,104
O=c1[nH]c(/C=C/c2ccccc2[N+](=O)[O-])nc2ccccc12,-3,79*,4,0,7,98
N=c1oc2ccccc2cc1-c1nc(-c2ccccc2)cs1,4,59*,-371,1,-444,86
COc1ccccc1CNC1CCC12CCC(c1ccccc1)CC2 (stereo not given),8,·,-1,·,1,·
COC(=O)c1[nH]c2cc(OC)c(OC)cc2c1NC(=O)Oc1ccccc1,12,0,-83,0,-106,91
Cc1ccc(-c2cc(-c3nnc(SCC(=O)Nc4nccs4)n3N)[nH]n2)cc1,1,·,-1,·,0,·
COc1ccccc1C(=O)NC(=S)Nc1ccc(N2CCCC2)cc1,-2,85*,-22,3,-3,89
COc1ccc(NC(=O)N2CCCC2C(=O)Nc2ccccc2F)cc1 (stereo not given),4,0,0,0,-8,98
NC(=O)CSc1nnc(-c2ccc([N+](=O)[O-])cc2)o1,0,4,1,0,-8,115
COc1ccc(C/C(C)=N\NC(=O)c2c[nH]c3ccccc23)cc1OC,-2,53*,-3,1,-3,80
CCc1ccc(OCC(=O)N/N=C2\CC(=O)c3ccccc32)cc1,·,62*,·,0,·,96
O=C(NN=C1CCCC1)c1cc(-c2ccccc2)n[nH]1,6,23,1,0,-1,72
CCC(=O)Nc1cc(=O)[nH]c2nc(-c3ccc(Cl)cc3)nn12,1,74*,0,0,-7,109
COc1ccc(-c2nnc(OCc3ccccc3)c3ccccc23)cc1,-9,56*,-4,0,-2,105
SMILES,sPLA2-III inh,AHR act,PLC-gamma1 inh,HIF activator,PLC-beta3 inh,Yeast superoxide
Cc1ccc(C(=O)O)cc1NC(=S)NCCc1ccccc1,4,-1,4,0,-4,107
O=C(CCNC(=O)c1ccco1)NCCc1ccc(Cl)cc1,1,·,-1,0,-2,97
COc1ccc(NC(=S)Nc2ccc(N(C)C(C)=O)cc2)cc1,11,0,-1,1,-4,110
Cc1cc(C)c(C)c(OCCCn2ccnc2)c1,-9,58*,-1,0,-3,102
Cc1ccc(Sc2ncccc2[N+](=O)[O-])cc1,12,2,-4,-2,-9,110
COCCNc1nc2c(c(=O)[nH]c(=O)n2C)n1CCCc1ccccc1,-2,1,1,-2,-2,101
CCC1(C)OC(=O)N2CCc3c(C)[nH]c4c(C)ccc(c34)C21C (stereo not given),-7,62*,-3,0,0,107
Cc1ccc(C(C#N)c2ccc(Cl)nn2)cc1 (stereo not given),-1,-3,0,0,5,97
Cc1ccc(S(=O)(=O)N2CCC(=O)N(C(COCc3cccc(Cl)c3)C(C)C)CC2)cc1 (stereo not given),-2,0,-2,-1,0,96
CS(=O)(=O)c1ccc2nc(NC(=O)c3ccccc3Cl)sc2c1,1,·,-1,0,-5,99
O=C1CC(c2ccccc2)CC(O)=C1C=Nc1cccc(Cl)c1 (stereo not given),8,48*,-4,0,-6,86
O=c1cc(-c2ccccc2Cl)oc2cc(O)cc(O)c12,-7,44,1,-1,-1,100
Cc1onc(-c2ccccc2)c1C(=O)NCCc1ccc(S(N)(=O)=O)cc1,1,76*,2,0,2,92
CCC(NC(=O)c1ccccc1NC(=O)c1ccccc1)C(=O)O (stereo not given),11,2,-1,0,-5,106
COc1ccc(/C=N/NC(=O)c2cc[n+]([O-])cc2)cc1OC,·,1,·,2,·,98
COc1ccccc1NC(=O)c1cc(Cl)ccc1NC(=O)c1ccco1,3,63*,3,-7,0,107
C=CCOc1c(Br)cc(/C=N/n2c(CC)n[nH]c2=S)cc1Br,-2,68*,4,0,6,91
CCCCc1cc(=O)oc2cc(C)cc(OCC(=O)NCc3ccncc3)c12,7,56*,-139,-1,-227,98
O=[N+]([O-])c1cc(-n2cccc2)ccc1N1CCOCC1,0,-6,-1,0,-4,83
O=c1[nH]c(CSc2nc3ccccc3[nH]2)nc2c1cnn2-c1ccccc1,-5,1,-1,0,-4,98
C=CCOC(=O)Nc1c(C(=O)OC)[nH]c2ccccc12,-4,57*,-6,·,-10,113
C=CCNC(=O)/C(C#N)=C\c1cc(Cl)c(OCC)c(OC)c1,7,6,8,-1,4,63*
Cn1cc(/C=N/NC(=O)COc2ccccc2[N+](=O)[O-])c2ccccc21,-10,58*,3,0,3,104
O=[N+]([O-])c1ccc(CSc2nnc(-c3cccc(Cl)c3)n2Cc2ccco2)cc1,-9,·,3,·,2,·
CC(=O)Nc1ccc(NC2=C/C(=N/S(=O)(=O)c3cccs3)c3ccccc3C2=O)cc1,-7,-18,11*,-2,7,110
